Data on eleven compounds can be found in PubChem BioAssay.

The nature of the test: small-molecule microarray binders of probe aEGFR, primary screen, biochemical, biotinylated probe, 635/667 nm fluorescence (AID 1097).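 Further: probe is a biotinylated anti-EGFR antibody binding compounds printed on slides; score combines fluorescence near 667 nm and signal to noise of each spot.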 The settings on record: higher = more signal.
`CCc1oc(CC[C@@H](CO)NC(=O)NCCn2cc(C3(O)CCCCC3)nn2)c(C(=O)OC)c1C(=O)OC` came in with a composite z-score of 0.0473. `O=C1C2C=CC(C(O)c3c(F)cccc3Cl)N(Nc3ccccc3)C2C(=O)N1c1ccccc1` (stereo unspecified): the composite z-score is -0.0251. The figure for `COc1ccc(C(=O)Nc2ccc(CN3C(=O)[C@@]4(O[C@@H](CCO)[C@H]([Si](C)(C)c5ccc(OC)cc5)[C@H]4C)c4ccccc43)cc2)cc1` is -0.0774; for `CC(C)c1ccc(NN2C(C(O)c3cc(C(F)(F)F)cc(C(F)(F)F)c3)C=CC3C(=O)N(c4ccccc4)C(=O)C32)cc1` (stereo unspecified) it is -0.152; for `CC(=O)NCCCC[C@@H]1NC(=O)[C@@H]2C[C@H](C(=O)NCCCCCCNC(=O)CS)[C@H](c3cccc(OCCO)c3)N2C1=O` it is -0.112. In the case of `O=C1c2ccccc2[C@@]2(Cc3ccccc3N(CCN3CCOCC3)C2=O)[C@H](c2ccc(CO)cc2)N1Cc1ccccc1` it was -0.172; in that of `CCCCCN1CC=CC23O[C@@H]4/C=C\CCCOC(=O)C4[C@H]2C(=O)N(C(CO)C(C)C)[C@@H]3C1=O` (stereo partly specified), -0.201. In the case of `CN1C(=O)[C@]2(Cc3ccccc3)N=C(c3ccc(OCCCO)cc3)O[C@@H]2c2ccccc21` it was 0.0492; in that of `COc1ccc(CCNC(=O)[C@@H]2c3ccccc3C(=O)N(C3Cc4ccccc4C3)[C@H]2c2ccc(CO)cc2)cc1`, -0.0624; in that of `COc1cc2c(cc1OC)CN(C(=O)[C@H]1[C@@H]3C(=O)O[C@@H](c4ccccc4)[C@@H](c4ccccc4)N3[C@@H](c3ccc(O)cc3)[C@]13C(=O)Nc1ccc(C#CC4=CCCCC4)cc13)CC2`, 0.143.

Consider `CCCC=C(CCC)[C@@H](NS(=O)(=O)c1cccs1)c1ccc(C(=O)OC)cc1`, for which the composite z-score is -0.11.
